Screening data (PubChem)
The entries come from a sample that favours hits as a whole.
CBX7 inh: CBX7 chromodomain binding inhibitors, primary screen, biochemical, AlphaScreen; Chromobox protein homolog 7 (Homo sapiens), O95931; AlphaScreen His6-CBX7 / biotin-H3K27me3 peptide binding; active compounds read low; normalised signal (fraction of DMSO) (no concentration beside the values); 66,000 tested, 1.1% active; in the data active = normalised signal below about 0.5
Target sequence (O95931 whole entry, looked up): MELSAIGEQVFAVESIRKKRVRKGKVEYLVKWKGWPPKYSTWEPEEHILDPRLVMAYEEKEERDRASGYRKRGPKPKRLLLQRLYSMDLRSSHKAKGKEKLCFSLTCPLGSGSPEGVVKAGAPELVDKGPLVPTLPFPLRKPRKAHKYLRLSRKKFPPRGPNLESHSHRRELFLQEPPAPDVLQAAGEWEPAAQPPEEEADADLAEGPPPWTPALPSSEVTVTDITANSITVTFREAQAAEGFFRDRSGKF
Active calls of the source: *; ! = not active in a repeat.

For CCCCN(CC)S(=O)(=O)c1ccc(C(=O)Nc2nc3c(OCC)cccc3s2)cc1 the results were CBX7 inh 1.1.
`COc1ccc(-c2noc(N(C)CC(=O)Nc3cccc(C(F)(F)F)c3)n2)cc1` gave CBX7 inh 1.1.
For FC(F)(F)c1cc(-c2ccccc2)nc(N2CCCCCC2)n1 the results were CBX7 inh 1.5.
For Cc1cc(=O)oc2c(CN3CCCC3)c(O)ccc12 the results were CBX7 inh 1.1.
`CCN(CCCNC(=O)CN1C(=O)COc2ccc(C(C)(C)C)cc21)c1cccc(C)c1` gave CBX7 inh 0.27*.
COc1ccc(-c2nnc(NC(=O)c3ccc(OC)c(OC)c3)o2)cc1 was read as CBX7 inh 0.086*.
CC1CCN(C(=O)c2cc(-c3ccc4c(c3)OCO4)on2)CC1 was read as CBX7 inh 0.82.
COc1ccc(OC)c(C2CC(=O)Nc3cc4c(cc32)OCO4)c1 (stereo unspecified) was read as CBX7 inh 0.92.
`Cc1ccccc1OCc1nc(C#N)c(NCc2ccc3c(c2)OCO3)o1` gave CBX7 inh 0.91.
For CCCNC(=O)Cn1cnc2sc(C(=O)Nc3ccc(OC)cc3OC)c(C)c2c1=O the results were CBX7 inh 1.1.
Screening Cc1cc(NC(=O)CSc2nc(NCCc3ccccc3)c3ccccc3n2)n[nH]1 returned CBX7 inh 1.
For CCNC(=O)CC1C(=O)N(c2ccccc2)C(=O)N1Cc1ccc2c(c1)OCO2 (stereo unspecified) the results were CBX7 inh 1.
For Clc1ccc(-c2nc3ncccn3c2Nc2ccc3c(c2)OCCO3)cc1 the results were CBX7 inh 0.85.
`CCc1ccc(-c2csc(Nc3ncccn3)n2)cc1` gave CBX7 inh 1.1.
CCC1CCCCN1S(=O)(=O)c1ccc(NC(=O)c2oc3ccccc3c2C)cc1 (stereo unspecified) was read as CBX7 inh 0.93.
For COc1ccc(NC(=O)[C@H](Cc2ccccc2)N2Cc3ccccc3C2=O)cc1OC the results were CBX7 inh 0.42*.
COc1ccc(-c2noc(CCC(=O)NCCN(C)C)n2)cc1 was read as CBX7 inh 0.89.
`COc1ccc(OC)c(NC(=O)c2c(NCc3ccncc3)sc3c2CCC(C)C3)c1` (stereo unspecified) gave CBX7 inh 0.65.
`CCn1cnc2cc(NCc3ccc(OC)cc3OC)ccc21` gave CBX7 inh 0.93.
Screening Cc1cc(C)c(S(=O)(=O)NCCc2cc3ccc(C)cc3[nH]c2=O)c(C)c1 returned CBX7 inh 1.
For CCCCn1cnc2cc(NCc3ccc(Br)cc3)ccc21 the results were CBX7 inh 0.25*.
COc1ccccc1-n1c2c(cc(C(=O)N3CCC(C)CC3)c1=O)C(=O)CC(C)(C)C2 was read as CBX7 inh 1.
Cc1ccc(C)c(-c2[nH]c(-c3ccc(C(=O)O)cc3)nc2-c2ccccc2)c1 was read as CBX7 inh 0.84.
`CCOc1ccc(-n2c(-c3ccc(OC)cc3)cc3c2CC(C)(C)CC3=O)cc1` gave CBX7 inh 0.4*.
Screening Cc1cccc(CN2C(=O)CSc3ccc(C(=O)NCc4c(F)cc(F)cc4F)cc32)c1 returned CBX7 inh 1.
For CC1CCc2oc3ccc(NS(=O)(=O)c4cccs4)cc3c2C1 (stereo unspecified) the results were CBX7 inh 0.64.
COc1ccccc1CNc1nc2ccccc2c2nc(-c3ccccc3)nn12 was read as CBX7 inh 1.
Screening COc1cc(C(=O)NCc2nnc(SCC(=O)Nc3cc(C)on3)o2)cc(OC)c1OC returned CBX7 inh 0.051*.
For CCN(CC)S(=O)(=O)c1ccc(C(=O)Nc2nnc(C3CC3)o2)cc1 the results were CBX7 inh 0.003*.
For Cc1ccc2nc(-c3cccs3)c(Nc3ccccc3)n2c1 the results were CBX7 inh 1.
COc1ccc(S(=O)(=O)Nc2ccccc2Cl)c2cccnc12 was read as CBX7 inh 1.1.
`CN(Cc1ccccc1)S(=O)(=O)c1ccc(C(=O)Nc2nc(-c3ccccn3)cs2)cc1` gave CBX7 inh 0.94.
For CCc1ccc(-c2cc(C(=O)N3CCN(c4ncccn4)CC3)c3ccccc3n2)cc1 the results were CBX7 inh 1.
`COc1ccc(Br)cc1CN(CCc1ccc2c(c1)OCO2)Cc1cccnc1` gave CBX7 inh 0.51.
Screening COc1cc(Cl)c(S(=O)(=O)NCCc2c(C)[nH]c3ccc(C)cc23)cc1Cl returned CBX7 inh 0.6.
Screening Cc1ccc(NC(=O)Nc2ccc3c(c2)N(C)C(=O)CS3)c(C)c1 returned CBX7 inh 1.
For COc1ccc(Nc2nc(-c3ccccc3F)nc3ccccc23)c(OC)c1 the results were CBX7 inh 1.4.
`Clc1ccc(-c2csc(Nc3ccc(Br)cc3)n2)cc1Cl` gave CBX7 inh 0.46*!.
For COC(=O)c1ccc(C2C(Oc3ccccc3)C(=O)N2c2cccc(Cl)c2)cc1 (stereo unspecified) the results were CBX7 inh 0.92.
For O=C(CN1CCCCC1)Nc1c2c(nc3ccccc13)N(c1cccc(Cl)c1)CC2 the results were CBX7 inh 1.
Screening Brc1cccc(-c2nc3ccccn3c2Nc2ccc3c(c2)OCCO3)c1 returned CBX7 inh 0.44*.
`COc1ccccc1NC(=O)CSc1nccn1-c1cccc(Cl)c1` gave CBX7 inh 0.97.
Screening COc1ccc(CCNc2oc(COc3ccc(Cl)cc3)nc2C#N)cc1OC returned CBX7 inh 0.95.
`COc1cc(C(=O)NCc2nnc(SCC(=O)Nc3cccc(F)c3)o2)cc(OC)c1OC` gave CBX7 inh 0.9.
`CCOC(CNC(=O)c1cnn2c(C)c(Cc3ccccc3Br)c(C)nc12)OCC` gave CBX7 inh 0.95.
Screening CCOc1ccccc1Nc1nc(-c2ccccn2)cs1 returned CBX7 inh 0.6.
For CCOC(=O)N1CCN(c2c(N3CCN(c4cccc(C)c4C)CC3)c(=O)c2=O)CC1 the results were CBX7 inh 0.99.
`CCCCNC(=O)C1CCCN(Cc2nc(-c3ccc(Cl)cc3)oc2C)C1` (stereo unspecified) gave CBX7 inh 1.1.
`CC1CCCCN1S(=O)(=O)c1ccc(C(=O)Nc2nc(-c3ccncc3)cs2)cc1` (stereo unspecified) gave CBX7 inh 1.
For Fc1cccc(Nc2nc(-c3ccccc3F)nc3ccccc23)c1 the results were CBX7 inh 1.1.
Screening O=C(Nc1ccc2oc(-c3ccccc3Cl)nc2c1)c1ncn[nH]1 returned CBX7 inh 0.043*.
Screening CCOC(=O)Nc1ccc2c(c1)N(C(=O)CCN1CCCCC1)c1ccccc1CC2 returned CBX7 inh 1.1.
O=C(O)C1C2C=CC(C2)C1C(=O)Nc1cc(Cl)ccc1Cl (stereo unspecified) was read as CBX7 inh 1.1.
COc1ccc(-n2nnc3c(=O)n(CC(=O)N4CCOCC4)cnc32)cc1 was read as CBX7 inh 1.
`Cc1ccc(-c2noc(CN3CCN(c4ccc(F)cc4)CC3)n2)cc1` gave CBX7 inh 0.99.
Cc1cc(C(=O)CN2CC(C)OC(C)C2)c(C)n1-c1ccc(F)c(Cl)c1 (stereo unspecified) was read as CBX7 inh 0.8.
For Cc1nn(CC(=O)NCCc2c(C)[nH]c3ccc(OCc4ccccc4)cc23)c(C)c1Cl the results were CBX7 inh 0.48*.
